Test results: PubChem BioAssay (NCI)
This is part of a sample that, as a whole, favours compounds with a hit. Of some 79,000 tested, about 15% had one in any assay. Unmarked numbers belong to inactive results. The source made the active and inactive calls. Rule as the data show it: active = growth inhibition above about 70%; inactive = the rest. Where a SMILES comes first, the peptide text is derived from it. [ ]: non-standard residue; d: D form. Hiv = CC(C)[C@H](O)C(=O)O

Legend:
[1] = NCI Yeast Anticancer Drug Screen. Data for the rad50 strain (AID 155);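 also: 0% = growth of vehicle-only cultures of the same strain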; conditions: S. cerevisiae rad50 strain growth inhibition; at 50.0 µM; hits give high values
Outline: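 Relative growth inhibition (compound vs vehicle) was measured in yeast with a defined repair-gene alteration.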

[2] = NCI Yeast Anticancer Drug Screen. Data for the mec2-1 strain (AID 157); conditions: S. cerevisiae mec2-1 strain, at 50.0 µM, hits give high values
Outline: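 mec2-1 yeast strain, carrying an alteration in DNA damage repair or cell cycle control, was exposed to compounds; growth inhibition was measured relative to vehicle-treated controls.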

[3] = NCI Yeast Anticancer Drug Screen. Data for the sgs1 mgt1 strain (AID 161);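 also: 0% = growth of cultures given vehicle only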; conditions: S. cerevisiae sgs1 mgt1 strain, at 50.0 µM, hits give high values
Outline: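 Yeast cells carrying a defined DNA-repair defect were exposed to test compounds. Growth inhibition was measured relative to vehicle-treated controls.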

[4] = NCI Yeast Anticancer Drug Screen. Data for the cln2 rad14 strain (AID 165);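 also: 0% = growth equal to vehicle treated cultures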; conditions: S. cerevisiae cln2 rad14 strain, at 50.0 µM, hits give high values
Outline: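 Yeast carrying cln2 and rad14 alterations (cell cycle control and DNA damage repair) were exposed to compounds. Growth inhibition was measured against vehicle-treated controls.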

[5] = NCI Yeast Anticancer Drug Screen. Data for the bub3 strain (AID 167); conditions: S. cerevisiae bub3 mutant strain, at 50.0 µM, hits give high values
Outline: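 Screening used yeast with an engineered genetic alteration affecting cell cycle control. Compound-exposed cultures were compared with vehicle cultures, and reduced growth was taken as inhibition.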

[6] = NCI Yeast Anticancer Drug Screen. Data for the mlh1 rad18 strain (AID 175); conditions: S. cerevisiae mlh1 rad18 strain growth inhibition; at 50.0 µM; hits give high values
Outline: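 Growth inhibition of the yeast strain was measured after compound exposure and expressed relative to vehicle-treated controls. The strain carries defined defects in DNA damage repair.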

SMILES | growth inhibition [1] | growth inhibition [2] | growth inhibition [3] | growth inhibition [4] | growth inhibition [5] | growth inhibition [6]
N#CC(C#N)=C1C=CC=CC=C1 | 14.2% | 5% | 0.85% | -11.4% | 8.75% | -4.4%
c1ccc2c(c1)C1c3ccccc3C2C2OC12 (stereo unspecified) | 14.2% | 1.5% | -4% | -2.9% | -10.1% | 34.4%
Cc1cc(=O)n2[nH]nnc2n1 | 10.5% | 17.6% | 26.4% | 13.2% | 12.5% | 14.2%
[N-]=[N+]=Nc1ccccc1C(=O)NC(=O)Nc1ccccc1 | -14.1% | 1.95% | 5.5% | -19.2% | 2.45% | -2.1%
N#Cc1c(CC(=O)O)cc(=O)n2c1[nH]c1ccccc12 | -13.9% | -12.9% | -1.9% | 13.4% | -11.9% | -10.3%
c1ccc2c(CN3CCCCC3)cccc2c1 | -6.1% | -19.1% | -4.05% | 5.5% | -15.2% | -13.9%
CCCCSc1nc(NCC)nc(NCC)n1 | 63.6% | 38.9% | 67% | 27.1% | 40.5% | 41.9%
CNC(C#N)c1ccc(OC)cc1 (stereo unspecified) | 3.55% | 17.9% | -26.9% | -17.4% | -9.75% | -28.4%
COc1ccc2ncc(COC(=O)Nc3ccccc3)c(COC(=O)Nc3ccccc3)c2c1 | 22% | -6.2% | 11.8% | 5.65% | -7.4% | 6.1%
O=C1/C(=C/c2ccco2)N=C2Sc3c(nc[nH]c3=O)N12 | 2.4% | -19.2% | 6.55% | -3.65% | 9.5% | 16.6%
CCN(CC)Cc1cc(OC)c(OC)c(OC)c1 | -8.3% | -14.5% | -6.6% | -50.9% | 7% | -18.1%
COc1ccc(-c2nnc(-c3ccc(OC)cc3)nn2)cc1 | 1.8% | 15.7% | -7.1% | -11.8% | 4.2% | -3%
CCN1C(=O)CC(SCCSC2CC(=O)N(CC)C2=O)C1=O (stereo unspecified) | 16.7% | -7.7% | 6.25% | -6.55% | 13.7% | -2.45%
Cc1[nH]c2ccc(-c3ccccc3)cc2c1CC(=O)OC(C)C | 97% (active) | 98.5% (active) | 98.2% (active) | 97.8% (active) | 98.2% (active) | 98% (active)
CC(C)(C)c1ccccc1OC(=O)Nc1ccc(F)cc1 | 3.65% | 7.1% | 7.4% | -14.2% | 19.1% | -3.7%
O=c1nc2n(cc1F)C1OC(CCl)C(O)C1O2 (stereo unspecified) | 8.55% | -8% | 15.7% | 1.05% | 6.9% | 2.2%
CC(C)C1OC2(CCCC2)OCC1(C)C (stereo unspecified) | -10.2% | -19.4% | -10.4% | -21.8% | -4.7% | -1.1%
CCOC(=O)COc1cc(C)c2ccc(=O)oc2c1 | 3.9% | -1.35% | 10.8% | 8.45% | 6.4% | 29.1%
C/C=C/C=c1/[nH]c(=O)/c(=C\C)[nH]c1=O | -6.85% | -5.15% | -10.6% | -21.5% | 0.95% | -14.2%
COc1cccc(-c2cc(=O)c3cccc(CC(=O)O)c3o2)c1 | 5.9% | -4.9% | -11.6% | 2.85% | -2.35% | -30.9%
CC(C)[C@@H]1OC(=O)[C@@H](C)NC(=O)[C@@H]2CCCN2C1=O (cyclo([Hiv]-Pro-[dA])) | -38.2% | -6.75% | -15.1% | 5.95% | -22.6% | -16.4%

SMILES | growth inhibition [1] | growth inhibition [2] | growth inhibition [3] | growth inhibition [4] | growth inhibition [5] | growth inhibition [6]
O=C(O)c1cccc2c1CCCC2 | -2.7% | 7.35% | -21.6% | 0.05% | -11.6% | 8.05%
COc1cc2c[n+]3ccc4ccccc4c3c(N)c2cc1OC | 16% | -8.2% | -10.6% | 15.8% | 5.9% | -4.85%
CC(=O)Nc1ccc(S(=O)(=O)O)nc1 | 0.45% | 5.15% | -6.8% | 16.8% | 7.65% | -6.9%
COC(=O)c1ccc2c(c1)CC1(C2)Cc2cc3c(cc2C1=O)CCC3 (stereo unspecified) | -3.35% | -37.8% | -0.5% | -3.15% | 14.3% | -5.3%
Cc1ccc(/C=N/n2c(Cc3ccccc3)n[nH]c2=O)cc1 | 16.9% | 5.1% | 3.65% | 11.8% | 4.25% | 25.6%
Cc1nc(N)c2nc(SC(C)C)c(N)nc2n1 | 2.85% | -6.55% | 0.45% | -31.2% | -20.9% | 17.2%
O=C1C[CH]([Ge](=[O])[O][Ge](=[O])[CH]2CC(=O)NC(=O)N2)NC(=O)N1 (stereo unspecified) | 43.9% | 18.2% | 25.1% | 16.6% | -5.3% | 22.1%
O=C(O)CCCCCCCCCCOc1ccc(Cl)cc1 | 24.2% | -7.9% | 10.1% | -3.45% | 11% | -33.6%
COc1cc(C=C(c2ccc(N(C)C)cc2)c2ccc(N(C)C)cc2)c2ccccc2c1OC | 22.9% | 14.5% | 3.15% | 27.3% | -12.8% | -42.5%
O=C1CSC(c2c[nH]c3ccccc23)N1c1cccc([N+](=O)[O-])c1 (stereo unspecified) | -61.2% | -39.5% | -59.9% | -0.7% | -59% | -39%
CN(C)c1nc(=O)c2c(ccc3ccccc32)o1 | 26.2% | 24.3% | 7.6% | 14.7% | 0.55% | -3.7%
COC(=O)C1C(O)C(C)C(O)OC1C(C)C(O)C(C)/C=C\C=C(/C)C(=O)Nc1c(C)c(OC(C)=O)c2c(c1O)C(=O)C(C)=C1OCOC(/C(C)=C/C(C)=O)=C12 (stereo unspecified) | 14.6% | 8.3% | 9.8% | 13.4% | 14% | 17.6%
CC(=O)NC1C(OC(C)C(=O)NC(C(=O)NC(CCC(=O)NCCCNC2c3ccccc3Nc3cccc([N+](=O)[O-])c32)C(N)=O)C(C)C)C(O)C(CO)OC1(C)OCc1ccccc1 (stereo unspecified) | -29.1% | -20.4% | 4.3% | 13.4% | -25.8% | 3.25%
CC1(C)C2CCC3CC(CCC#N)CCC3C21C#N (stereo unspecified) | -32.2% | -11.2% | -8.8% | -34.5% | -37.8% | -23.1%
Brc1ccc(C(c2ccc(Br)cc2)C(Br)(Br)Br)cc1 | 2.8% | 3.75% | 1.9% | -12.9% | 1.5% | 8.2%
CC1CCCC/C1=N\N(C)C (stereo unspecified) | -44% | -19.9% | -12.8% | -29.6% | -5.65% | 2.7%
Cc1ccc(-c2cc(=O)c3cc(C)c(C)c(C(=O)O)c3o2)cc1 | 3.15% | 0.25% | 10.8% | 19.9% | 7.1% | 10.8%
O=C(OC1C#CCSCC#C/C=C\1)c1cnc2ccccc2n1 (stereo unspecified) | -34% | -13.4% | -24.3% | -11.2% | -2.55% | -23%
CC(=O)N1CC=CCC1 | -16.6% | 5.85% | -17.9% | -7.5% | -1.55% | -2.85%
CC1OC(CC(=O)O)CC2=C1C(=O)c1c(O)cccc1C2=O (stereo unspecified) | -6.3% | -8.3% | 17.2% | 0.6% | -14.2% | 10.2%
